Most compounds without a hit are left out; they make up all but 19% or so of the library.
Pf growth 96h: inhibits malaria parasite growth, 96 h; 320,000 compounds, 6.9% hits; Potency, µM (titrated, usually from 28.7 µM), without a hit: at the highest dose activity change, negative = inhibition, actives largely listed as inhibitors; P. falciparum luciferase reporter growth, 96 h; AID 504834; also: potency is read from the fitted curve at half-maximal effect; % is scaled to controls: 0 for no effect and ±100 for the full control effect
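Luminescence readout: decreased luciferase signal marks inhibited growth of reporter-expressing P. falciparum in infected red cells (2% hematocrit, 0.05% parasitemia final), exposed to compound two generations (96 h, 37 C, 5% CO2).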
Shiga toxin inh: inhibitors of Shiga toxin in Vero cells | Vero cells, Shiga toxin protein synthesis inhibition reporter | inhibition, % at 38.7 µM | 290,000 compounds, 9.2% hits | AID 2315; in the data active = inhibition mostly above about 28%, no sharp cut-off; inactive = mostly below about 43%; also: 0% is about no effect
SARS PLP yeast: inhibitors of SARS-CoV papain-like protease in yeast. Potency, µM (highest dose often 32.9 µM), for inactives: top-dose activity, positive = growth rescue, actives largely listed as activators. AID 485353. S. cerevisiae expressing SARS-CoV PLpro, growth rescue. 330,000 compounds, 0.19% hits; calls by dose curve; also: potency is read from the fitted curve at half-maximal effect; 0% is about no effect; nearly all actives have a fitted effect of over 55% in size
AMA1 RON2 block: disrupts binding of P. falciparum AMA1 to RON2; AlphaScreen AMA1-biotinylated RON2 peptide binding; Potency, µM (titrated, usually from 58.2 µM), inactives show at the highest dose activity change, negative = inhibition, most hits filed as inhibitors; 360,000 compounds, 0.2% hits;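 also: potency is read from the fitted curve at half-maximal effect; 0% = vehicle wells and -100% = peptide control; nearly all actives have a fitted effect of over 45% in size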
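AMA1 (3D7) with his tag at 25 nM final met compounds first, then biotinylated RON2 peptide at 25 nM; detection used donor plus acceptor beads, 10 µg/mL apiece, read by AlphaScreen after 30 min at room temperature.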
CHX counter: counter-screen for Shiga toxin inhibitors: cycloheximide protein synthesis inhibition. cell reporter, cycloheximide protein synthesis inhibition counterscreen. 300,000 compounds, 12% hits. max response, %. AID 2314; in the data active = max response mostly above about 13%, no sharp cut-off; inactive = mostly below about 14%; also: read at 38.3 µM for the half of the compounds with a filed dose; 0% is about no effect
Pf growth 48h: inhibits P. falciparum growth in the first generation, 48 h. AID 504832. 310,000 compounds, 5.9% hits. Potency, µM (titrated, usually from 28.7 µM), inactives show top-dose activity change, negative = inhibition, usual class: inhibitors. P. falciparum luciferase growth in erythrocytes, 48 h; also: potency is read from the fitted curve at half-maximal effect; % is scaled to controls: 0 for no effect and ±100 for the full control effect
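In quantitative HTS format, infected erythrocytes bearing luciferase-reporter parasites were treated for a single generation at 37 C. Luminescence after adding detection reagent served as the growth measure.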
Active calls of the source: *; i = inactive; ? = inconclusive; . = no result given; + = active, no number; [ ] = another dose, or the depositor's remark. Unless noted, calls follow the shape of the dose curve; as a rule, active = well fitted curve in the direction sought with a large enough effect; inconclusive = small, poorly fitted or top-dose-only effect, or another doubt; inactive = no such curve, though single readings can be large; an effect the other way counts as inactive or inconclusive.

SMILES | Pf growth 96h | Shiga toxin inh | SARS PLP yeast | AMA1 RON2 block | CHX counter | Pf growth 48h
Oc1ccccc1-c1cc(-c2ccccc2)no1 | 117% | + | -22% | 0% | 47* | -43%
CCCCC(CC)CNC(=O)c1ccc2c(=O)n(CCOC)c(=O)[nH]c2c1 (configuration not stated) | . | 2 | . | . | -7 | .
O=C(Nc1ccc2oc(-c3ccccc3F)nc2c1)c1cncc(Br)c1 | . | 42* | 0% | -11% | 25* | 8.3µM*
COc1cc(C(=O)c2c(C)c(CCC#N)n3ccccc23)cc(OC)c1OC | -19% | -14 | -2% | 0% | 8 | 9.3µM*
O=C(Nc1ccc(-c2csc(Nc3ccccc3)n2)cc1)c1cccc(C(F)(F)F)c1 | ? | 32 | -5% | 0% | 2 | ?
Cc1ccc(C(=O)N/N=C\c2cccn2C)cn1 | ? | 23 | -1% | 9% | 21 | ?
O=C(N/N=C/c1ccc(O)cc1)c1cccc(C(F)(F)F)c1 | 12% | 9 | ? | 58% | 7 | 20%
CCOc1ccc(NC(=O)c2cccc(OC(=S)N3CCC(C)CC3)c2)cc1 | 12µM* | 35 | -5% | 4% | 17* | ?
O=C(CNC(=O)c1ccc(F)cc1)NCc1ccc(S(=O)(=O)N2CCOCC2)cc1 | 6% | . | 0% | 3% | . | ?
COc1ccc(N(CC(O)Cn2c3ccccc3c3ccccc32)S(=O)(=O)c2ccccc2)cc1 (configuration not stated) | 10µM* | -8 | 2% | -4% | -6 | ?
CC(O)c1cccc2cc(C(O)CNC(C)(C)C)oc12 (configuration not stated) | . | -9 | . | . | -10 | .
Cc1ccc(F)cc1NC(=O)CCC(=O)c1cccs1 | 12% | -3 | -5% | 3% | 0 | .
O=C(CCCCCNC(=O)c1ccccc1)N/N=C/c1ccc(F)cc1 | ? | -4 | 0% | 15% | 2 | 13µM*
COc1ccccc1Nc1ccc(NC(=O)c2cccc([N+](=O)[O-])c2C)cc1 | -17% | 55* | -4% | -28% | 30* | ?
Cc1ccc(N2C(=O)N3[C@H](c4cccc(C)c4)[C@@H]4C(=O)N(Cc5ccccc5)C(=O)[C@@H]4[C@]3(C)C2=O)cc1 | -6% | . | 6% | -5% | . | ?
CCN(CC)c1ccc2cc(C(=O)c3cccs3)c(=O)oc2c1 | . | . | . | 94% | . | .
O=C(CN(CC1CCCO1)C(=O)CNS(=O)(=O)c1ccc(F)cc1)NCCc1ccccc1 (configuration not stated) | ? | -8 | 0% | 17% | -3 | 32%
O=C(CCN1C(=O)/C(=C\c2ccccc2)SC1=S)Nc1ccc(C(=O)O)cc1 | -11% | -3 | 0% | -1% | 4 | 28%
O=C(N/N=C/c1ccc(Br)cc1)c1cc[n+]([O-])cc1 | -3% | -3 | 8% | 15% | 0 | 4%
CC1(C(=O)Nc2nc3ccccc3s2)CC1(Br)Br (configuration not stated) | -13% | 94* | -2% | 0% | 44* | 10%[0.00184 µM]
O=c1[nH]cnc2scc(-c3ccc(Br)cc3)c12 | ? | 25 | -1% | 2% | 11 | 29%
COc1ccc(CN(C)C(=O)c2cccc(NC(=O)CC3SC(N4CCCCC4)=NC3=O)c2)c(OC)c1 (configuration not stated) | . | . | . | 5% | . | .
NS(=O)(=O)c1ccc(CCNC(=O)c2ccc3nccnc3c2)cc1 | . | . | -26% | -6% | . | .
C/C(=N/NC(=O)c1ccccc1O)c1ccc(N2C(=O)C3CCCCC3C2=O)cc1 (configuration not stated) | 6% | 56* | -21% | 5% | 22* | 43%
CCC(=O)Nc1cc(NC(=O)CSc2ncc(-c3ccc(F)cc3)n2Cc2ccco2)ccc1C | 22% | 76* | -2% | 2% | 27* | 34%
SMILES | Pf growth 96h | Shiga toxin inh | SARS PLP yeast | AMA1 RON2 block | CHX counter | Pf growth 48h
COc1cc(/C=N/N=C(\N)c2nonc2N)ccc1O | 22% | 61* | -2% | 7% | 24* | 94%
CN(C)c1ccc(C(CNC(=O)c2ccco2)N2CCCC2)cc1 (configuration not stated) | 14% | 48* | -1% | -9% | 26 | 31%
COc1ccc2sc(N(CCN(C)C)C(=O)c3cc(Cl)sc3Cl)nc2c1 | 72% | 37 | -2% | -5% | 18 | 56%
COc1cccc(/C=C2/SC(=S)N(CCCC(=O)Nc3ccc(O)cc3)C2=O)c1 | ? | 44* | 1% | -12% | 27* | ?
CC(=O)CCC(=O)OCC(=O)Nc1ccc(SC(F)F)cc1 | -2% | -2 | -4% | 1% | 2 | 31%
Cc1ccc(C2=NN3C(=O)c4ccccc4C3C2)cc1 (configuration not stated) | 8.3µM* | 57* | 0% | -11% | 55* | ?
CCC(C)(C)C1CCc2nc3ccccc3c(C(=O)OC(C)C(=O)Nc3c(C)n(C)n(-c4ccccc4)c3=O)c2C1 (configuration not stated) | 10µM* | -5 | -9% | 8% | -1 | ?
Cc1cccc(CSC(=N)N)c1 | -27% | -13 | 17% | 3%[2.32 µM] | -3 | -1%
CC(NS(=O)(=O)c1ccc2c(c1)CC(C)N2C(=O)C1CC1)c1ccccc1 (configuration not stated) | 7% | -2 | 4% | -4% | -1 | -1%
Cc1c(C)n(-c2ccccc2)c2ncnc(NCCCN(C)C)c12 | -11% | -3 | 3% | 6% | -4 | 16%
O=c1nc(N/N=C/C=C/c2ccccc2)cn[nH]1 | ? | 67* | -2% | 32% | 37* | 72%
O=C(CCCSc1nnc(SCCCC(=O)c2ccc(F)cc2)s1)c1ccc(F)cc1 | ? | -19 | 10% | 53% | 5 | ?
COc1ccc(/C=C/C(=O)c2c(O)cc(C)oc2=O)c(OC)c1 | 21% | 8 | 2% | 13% | 24* | 116%
CSC(=CC(=O)c1ccccc1)SC | 68% | 66* | -13% | -4% | 25* | 37%
CC(/C=N/N1CCN(c2ccccc2)CC1)=C\c1ccco1 | i | 37 | -7% | -24% | 44* | 63%
CCc1ccc2[nH]c(=O)c(CN(CCN(CC)CC)C(=S)NCc3ccco3)cc2c1 | 19% | -2 | -1% | -19% | -2 | 9.3µM*
Cc1cc(C)cc(C(O)c2ncc(-c3ccccc3)[nH]2)c1 (configuration not stated) | . | . | . | -19% | . | .
O=C(CSc1nnc(-c2ccc(F)cc2)o1)NC1CCCCC1 | 23% | -3 | -1% | -4% | -2 | -1%
O=C(NCC(c1ccco1)N1CCCCC1)c1ccc(COc2ccccc2)cc1 (configuration not stated) | 2.9µM* | . | -4% | 0% | . | ?
O=C(NCCOc1ccc(Cl)cc1)c1ccc2c(c1)OCCO2 | 172% | . | 7% | 5% | . | 251%
C/C(=N\NC(=O)c1ccccc1O)c1ccc(NC(=O)c2ccccc2)cc1 | -15% | 69* | -8% | 62% | 38* | 29%

Screening results from PubChem BioAssay.
